This is one part of a sample in which hits are shown more often than they occur.
RECQ1 inh – inhibitors of human RECQ1 DNA helicase. Potency, µM (series often up to 57.3 µM), inactives show top-dose activity, negative = inhibition, usual class: inhibitors. RECQ1 DNA unwinding, red fluorescence kinetic read. 240,000 tested, 0.54% active;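 also: plate controls were vehicle for no effect and no enzyme for full effect; nearly all actives have a fitted effect of over 30% in size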
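RECQ1T1 50 nM; forked duplex (20 bp + 30-nt ss tails) 200 nM, ATP 2 mM final; pH 8.0, 2 mM MgCl2, 2.5 ug/ml poly(dI-dC); 15 min compound preincubation; discontinuous kinetic read over 2 h at RT.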
APEX1 inh – blocks human APE1 abasic DNA cleavage. Potency, µM (top dose mostly 65.8 µM), inactives show at the highest dose activity change, negative = inhibition, actives largely listed as inhibitors. P27695. 350,000 tested, 0.35% active. recombinant APE1, TAMRA/BHQ-2 abasic DNA cleavage fluorescence;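 also: plate controls were vehicle for no effect and reference inhibitor for full effect; nearly all actives have a fitted effect of over 55% in size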
Target sequence (P27695 whole entry, looked up): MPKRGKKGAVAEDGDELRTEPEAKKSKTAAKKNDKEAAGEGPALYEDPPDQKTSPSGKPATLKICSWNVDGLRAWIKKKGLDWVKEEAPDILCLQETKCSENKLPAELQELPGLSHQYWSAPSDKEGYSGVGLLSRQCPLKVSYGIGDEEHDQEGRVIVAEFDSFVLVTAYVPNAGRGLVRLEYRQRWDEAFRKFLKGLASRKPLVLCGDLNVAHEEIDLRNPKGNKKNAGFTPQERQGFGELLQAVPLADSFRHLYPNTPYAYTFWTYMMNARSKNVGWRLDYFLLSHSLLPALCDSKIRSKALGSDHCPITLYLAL
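Compound pre-exposure to 0.75 nM APE1, 15 min at ambient temperature. Reaction initiated with 50 nM TAMRA/BHQ-2 THF substrate, read immediately in kinetic mode, 525 nm excitation, 598 nm emission.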
BLM inh – blocks DNA unwinding by human BLM helicase. Potency, µM (top dose mostly 56.1 µM), inactives show at the highest dose activity change, negative = inhibition, most hits filed as inhibitors. AID 2528. 350,000 tested, 0.2% active. recombinant BLM DNA unwinding, fluorescence dequenching;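 also: plate controls were vehicle for no effect and no enzyme for full effect; nearly all actives have a fitted effect of over 35% in size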
JMJD2E inh – blocks human JMJD2E demethylase activity | JMJD2E catalytic domain, FDH-coupled NADH fluorescence (FDH is formaldehyde dehydrogenase) | 230,000 tested, 1.6% active | B2RXH2 | Potency, µM (top dose mostly 57.1 µM), without a hit: at the highest dose activity change, negative = inhibition, hits mostly inhibitors; active = well fitted inhibition curve with a large enough effect, not every such curve was filed as active; inconclusive = small, poorly fitted or top-dose-only effect, or another doubt; inactive = no such curve, though single readings can be large or run the other way;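 also: 0% = wells with enzyme and -100% = buffer wells without enzyme; nearly all actives have a fitted effect of over 50% in size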
L3MBTL1 block – inhibitors of human L3MBTL1; Potency, µM (doses to about 57.1 µM), inactives show at the highest dose activity, negative = inhibition, most hits filed as inhibitors; 230,000 tested, 0.66% active; Q9Y468; AlphaScreen L3MBTL1–H3K9me1 peptide binding; AID 485360; also: nearly all actives have a fitted effect of over 60% in size
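L3MBTL1 50 nM + b-AHA-H3(1-15)K9me1 75 nM, 30 min RT; compound added, 30 min RT; streptavidin donor/Ni-chelate acceptor beads 10 ug/mL each final, 30 min RT dark; AlphaScreen read.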
The depositor's hits bear a star; i = inactive; ? = inconclusive; . = not tested or not shown; [ ] = dose if it differs, or a comment. Unless noted, calls follow the shape of the dose curve; as a rule, active = well fitted curve in the direction sought with a large enough effect; inconclusive = small, poorly fitted or top-dose-only effect, or another doubt; inactive = no such curve, though single readings can be large; an effect the other way counts as inactive or inconclusive. Unless noted, % is scaled to controls: 0 for no effect and ±100 for the full control effect; potency is read from the fitted curve at half-maximal effect.

SMILES	RECQ1 inh	APEX1 inh	BLM inh	JMJD2E inh	L3MBTL1 block
Cc1c(C)c2cccnc2c2ncccc12	.	-28%	.	.	0.79µM*
O=C(CSc1nc(NS(=O)(=O)c2ccccc2)cc(=O)[nH]1)Nc1cccc(C(F)(F)F)c1	.	-12%	-8%	.	.
C=CCOc1c(Cl)cc(CNc2ccc(N(C)C)cc2)cc1OC	3%	0%	2%	3%	13µM*
O=C(O)c1ccc2c(c1)C(=O)/C(=C/c1ccccc1)C2=O	13%	?	53%	-9%	3.2µM*
COC(=O)CCC(=O)OC1(C)C(=O)C2=CN(C(CO)CO)C(c3ccc(OC)cc3)=CC2=C(Br)C1=O (centres undefined)	10%[11.5 µM]	-3%[12.4 µM]	-19%[12.4 µM]	5µM*	.
CC(=C\c1ccco1)/C=C1/SC(=S)N(CC(=O)O)C1=O	-1%	-8%	40%	-2%	40µM*
CCCCN1C(=O)CC(C(=O)OCC)=C1C	i	-7%	-16%	?	.
O=c1c(-c2ccc3c(c2)OCCO3)coc2cc(O)cc(O)c12	-1%	4%	?	?	-6%
Cc1ccc2c(CC(=O)NCc3ccccc3)coc2c1C	.	.	-2%	.	.
Cc1cc(C2=NNC(=Nc3ccc(S(=O)(=O)N4CCOCC4)cc3)SC2)c(C)n1C	-1%	5%	-2%	8.9µM*	-7%
O=C(CCNC(=O)c1ccc(Br)cc1)Nc1ccccc1N1CCOCC1	.	14%	.	.	-7%
CCN(CC)c1ccc(NC(=S)Nc2ccc(F)cc2)cc1	-2%	0%	-7%	8.9µM*	.
CCC(=O)Nc1c(OC(=O)CC)ccc2c(C)cc(=O)oc12	-14%	15%	-1%	4µM*	-5%
S=c1nc[nH]c2nc[nH]c12	i	47%	-2%	20µM*	9%
Nc1ccn(C2OC(CO)C(O)C2O)c(=O)n1 (centres undefined)	13%	2%	4%	9%	.
Cc1ccc(CNC(=O)C2CCCCN2S(=O)(=O)c2ccc(F)cc2)cc1 (centres undefined)	.	.	-2%	.	.
O=C(CSc1nnc(C2CC2)n1C1CC1)c1ccc(Br)s1	.	22%	.	.	-5%
Cc1nn(-c2ccccc2)c(C)c1C(=O)NCc1cccs1	-6%	?	2%	7%	5%
O=C(N/N=C/c1ccc(O)c(O)c1O)/C(=C/c1ccc([N+](=O)[O-])cc1)NC(=O)c1ccccc1	4%	1%	-15%	10µM*	.
Cc1nnc(NC(=O)C2CC(=O)N(c3ccc4c(c3)OCCO4)C2)s1 (centres undefined)	.	-21%	.	.	7%
N#Cc1ccc(NC(=O)COC(=O)CCc2ccc(S(=O)(=O)N3CCCCC3)cc2)cc1	-6%	-4%	-4%	0%	4%
C=CCn1c(CNc2ccc(C)cc2)nnc1SCC(=O)N/N=C/c1ccc(O)cc1O	-2%	-1%	-4%	16µM*	-7%
COC(=O)c1cc(S(=O)(=O)N2CCCC2)c(Cl)cc1Cl	.	37%	-2%	.	5%
Cc1cc2nc3c(=O)n(CCc4ccccc4)c(=O)[nH]c3nc2cc1N	-13%	-11%	-11%	32µM*	.
CCCN(CCC)CCCNC(=O)Cn1ncc2c3ccccc3n(Cc3ccc(F)cc3)c2c1=O	.	.	-12%	.	.
SMILES	RECQ1 inh	APEX1 inh	BLM inh	JMJD2E inh	L3MBTL1 block
COc1ccc(CNC(=O)c2ccc(N3CCCC3)c(NC(=O)NCc3ccc(C)cc3)c2)cc1	.	.	-8%	.	.
CC(C)N1CCN(Cc2nc3ccccc3s2)CC1CCO (centres undefined)	i	-4%	-1%	-1%	3%
COc1cc(CNc2ccc(N3CCCC3)cc2)cc(Cl)c1OC	23%	0%	-2%	14µM*	?
COc1ccc(NS(=O)(=O)c2ccc(O)c(C(=O)OCC(=O)N3CC(C)OC(C)C3)c2)cc1 (centres undefined)	0%	-12%	2%	-10%	5%
COc1cc([N+](=O)[O-])cc(/C=N/NC(=O)Cn2nc(C)cc2C)c1O	2%	2%	0%	7.1µM*	?
O=C(CSc1n[nH]c(=O)n1Cc1ccco1)N1CCOCC1	-2%	18%	-5%	-1%	8%
OCc1cn(Cc2ccc(O)c3ncccc23)cn1	.	35%	.	.	7.1µM*
